Experimental findings from PubChem BioAssay AID1063 (University of Pittsburgh Molecular Library Screening Center, 2008) are described below.

Usually inhibition stands for the relative decrease from the control value, in per cent.

Among all 200,000 compounds or so, about 18,000 (9%) were called active. Rule as the data show it: active = inhibition above about 50%; inactive = the rest. The full list was thinned out, with actives kept by preference.

This test is described as follows: antileishmanial activity against promastigotes – primary screen (AID 1063).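 Also: promastigotes grown with compound for 44 hours at 28 °C.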 Particulars: Leishmania major promastigotes, resazurin fluorescence viability; at 10 µM; stronger effect = higher value. A general note: Resazurin is reduced to fluorescent resorufin, in cell work by metabolically active cells.
Regarding `COc1cc(/C=N\Nc2ccc([N+](=O)[O-])cn2)ccc1OCC(=O)O`, the inhibition was 4.37% (inactive).

On to `Cc1cccc(NC(=S)N2CCCC(c3nc4ccccc4[nH]3)C2)c1` (stereo unspecified), for which the inhibition is 99.1% (active).

`Cc1cc(C(C)(C)C)cc(C)c1N`: the inhibition was 3.48% (inactive).

Consider `Cc1ccc(S(=O)(=O)N2CCN(C(=O)c3cccs3)CC2)cc1`, for which the inhibition was -4.13% (inactive).

Regarding `O=C(Cc1ccc(Cl)c(Cl)c1)Nc1ccc(SC(F)F)cc1`, the inhibition is 4.28% (inactive).

Regarding `COC(=O)C(C)NC(=O)COc1ccc2ccccc2c1` (stereo unspecified), the inhibition was 9.52% (inactive).

Regarding `CCN(CC)S(=O)(=O)c1ccc(OC(C)C)c(N)c1`, the inhibition is -4.13% (inactive).

Turning to `COc1ccc(-c2csc(NC(=O)c3ccc(N4C(=O)CCC4=O)cc3)n2)cc1OC`, the inhibition was 6.8% (inactive).

Regarding `Clc1cccc(-c2nc(NCC3CCCO3)c3ccccc3n2)c1` (stereo unspecified), the inhibition was 76.4% (active).

As to `COc1ccc(CN2CCCC(CNC(=O)c3ccc(F)cc3)C2)cc1OC` (stereo unspecified), the inhibition was 14.8% (inactive).

As to `CC(=O)Nc1ccc(CN2CCN(Cc3ccc(F)c(F)c3)C(CCO)C2)cc1` (stereo unspecified), the inhibition was 6.71% (inactive).

As to `CN1CCC(OC(=O)COc2ccc(Cl)cc2Cl)CC1`, the inhibition was 1.67% (inactive).

Take `O=C(Cn1c(N2CCN(C/C=C/c3ccccc3)CC2)nc2ccccc21)c1ccccc1`: the inhibition was 53.2% (active).

As for `NNC(=O)C1CC(O)CN1S(=O)(=O)c1ccc(Cl)cc1` (stereo unspecified), the inhibition is 4% (inactive).

On to `CCC(=O)c1ccc(N2CCN(C(=O)c3cc([N+](=O)[O-])ccc3F)CC2)c(F)c1`, for which the inhibition is 12.8% (inactive).

Turning to `O=C(COc1ccccc1[N+](=O)[O-])NC1CC1`, the inhibition is -4.5% (inactive).

As for `COC(=O)Cc1ccc(Oc2ncc(C(F)(F)F)cc2Cl)cc1`, the inhibition is -7.25% (inactive).

For the molecule `CCCCNC(=O)Nc1c(C)cc(SC#N)cc1C`, the inhibition is -2.51% (inactive).

`CC1CN(CCOc2ccccc2[N+](=O)[O-])CC(C)O1` (stereo unspecified): the inhibition is 8.57% (inactive).

In the case of `CC(C)(C)NC(=O)NC(=O)CN1CCC(Cc2ccccc2)CC1`, the inhibition is -1.19% (inactive).

In the case of `CCN(CCCNC(=O)CSc1cc(=O)n(C)c2cc(Cl)ccc12)Cc1ccccc1`, the inhibition is 20.1% (inactive).

Turning to `CCCCN(CC)CCNC(=O)CCNC(=O)Cn1ccc2ccccc2c1=O`, the inhibition is 0.35% (inactive).

As for `CCc1ccccc1NC(=O)c1cccs1`, the inhibition is -2.12% (inactive).

With `c1ccc2cc(OCCN3CCCC3)ccc2c1`, the inhibition was 84.2% (active).

Regarding `CCN(CC)CCN(C(=O)c1cccc([N+](=O)[O-])c1)c1nc2ccc(OC)cc2s1`, the inhibition is 1.41% (inactive).

`Cc1c(Br)cc(C(=O)N2CCCCCC2)c(C)c1C`: the inhibition is 79% (active).
